Pf growth 96h: P. falciparum growth inhibition at 96 hour, primary screen for plastid delayed-death inhibitors. P. falciparum luciferase reporter growth, 96 h. Potency, µM (series often up to 28.7 µM), most hits filed as inhibitors. 6.9% of 320,000 active. AID 504834
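Infected RBCs, 2% Hct / 0.05% parasitemia final; luciferase-reporter P. falciparum; cpd 96 h, 37 C, 5% CO2; luciferase detection reagent; luminescence.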
HCV inhibitor: HCV inhibition. Huh7.5.1 HCVcc-Cre infection, luciferase reporter, 44 h. Potency, µM (titrated, usually from 41.8 µM), hits mostly inhibitors. 3.4% of 340,000 active. AID 651820
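HCVcc-Cre virus at an moi near 0.5 was added right after compound to cells cultured 4 h from seeding (1,000 cells/well). Luciferase activity was determined 44 h later, 15 min after substrate addition at RT.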
AMA1-RON2 inh: inhibitors of Plasmodium falciparum AMA1-RON2 interaction; AlphaScreen AMA1-biotinylated RON2 peptide binding; Potency, µM (doses to about 58.2 µM), usual class: inhibitors; 0.2% of 360,000 active; also: nearly all actives have a fitted effect of over 45% in size
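AMA1 (3D7) with his tag at 25 nM final met compounds first, then biotinylated RON2 peptide at 25 nM; detection used donor plus acceptor beads, 10 µg/mL apiece, read by AlphaScreen after 30 min at room temperature.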
Pf growth 48h: inhibits P. falciparum growth in the first generation, 48 h. 5.9% of 310,000 active. P. falciparum luciferase growth in erythrocytes, 48 h. Potency, µM (highest dose often 28.7 µM), actives largely listed as inhibitors
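Firefly luciferase activity from engineered P. falciparum reports growth; inhibitors lower the luminescent signal. Cultures contained 2% hematocrit erythrocytes at 0.1% final parasitemia.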
A number is an active result; - = inactive; ? = inconclusive; . = no result shown; [ ] = another dose, or the depositor's remark. Only some compounds are listed: those with a hit (about 11% of all), similar ones and a draw of the others. Calls follow the shape of the dose curve; as a rule, active = well fitted curve in the direction sought with a large enough effect; inconclusive = small, poorly fitted or top-dose-only effect, or another doubt; inactive = no such curve, though single readings can be large; an effect the other way counts as inactive or inconclusive.

SMILES	Pf growth 96h	HCV inhibitor	AMA1-RON2 inh	Pf growth 48h
CCc1c(O)nc(SCC(=O)N2CCc3cc(OC)c(OC)cc3[C@@H]2C)[nH]c1=O	?	-	-	?
CCOCCn1c(=O)c2c(nc3n2CCCN3Cc2ccccc2)n(C)c1=O	?	-	-	-
O=C(Oc1ccc2ccc(=O)oc2c1)c1ccccc1	9.3µM	-	-	-
CC(c1ccccc1)C1CC(=O)N(c2cc(Cl)ccn2)C1=O (stereo unspecified)	-	-	-	-
CCN1C(=NCCc2ccccn2)N[C@@H](c2cccc(F)c2)C(C(=O)OC)=C1C	?	-	-	-
COc1ccc(CC(=O)NC(C)c2ccc(S(N)(=O)=O)cc2)cc1S(=O)(=O)N1CCOCC1 (stereo unspecified)	-	.	-	-
CCOc1ccc(C(=O)Nc2ccc(S(=O)(=O)N3CCN(C)CC3)cc2)cc1	?	-	-	?
COc1cc2c(c(OC)c1OC)C(c1ccccc1C)CC(=O)O2 (stereo unspecified)	.	-	-	.
COCCC(=O)N1CCCC(C(=O)c2ccc(C(F)(F)F)cc2)C1 (stereo unspecified)	13µM	-	-	-
COc1cc(CNCCc2ccc(S(N)(=O)=O)cc2)ccc1OCC(=O)N1CCCCC1	4.1µM	-	-	-
O=C(NC1CC2CCCC(C1)N2C(=O)Nc1ccc(Cl)c(C(F)(F)F)c1)C1CC1 (stereo unspecified)	-	-	-	?
NS(=O)(=O)c1ccc(NC(=O)c2cc(-c3cccs3)nc3ccccc23)cc1	0.415µM	?	-[2.32 µM]	-
CC(C)CC(c1nnnn1C1CCCCC1)N1CCN(C(=O)c2ccco2)CC1 (stereo unspecified)	?	-	-	?
CCN(CC)CCN(C(=O)c1ccc2c(c1)CCCC2)c1nc2c(C)cccc2s1	?	?	-	9.3µM
CC(C)CCNC(=O)CCc1nnc(COc2ccccc2)o1	?	-	-	-
CC(CC(=O)Nc1ccc(Cl)c(S(=O)(=O)N2CCOCC2)c1)c1ccccc1 (stereo unspecified)	?	2.51µM	-	11.7µM
Cc1ccc(NC(=O)CN2C(=O)S/C(=C\c3cc(C)n(-c4cccc(C(=O)O)c4)c3C)C2=O)cc1	-	-	-	-
COc1cc(O)c(CCO)c2c1C(=O)C[C@@H](C)O2	1.9µM	?	-	-
Cc1ccc([N+](=O)[O-])c(OCCN2CCNCC2)c1	2.3µM	-	?	-
COc1ccc(CNC(=O)COc2cc3c(c4oc(=O)cc(C)c24)CCC(C)(C)O3)cc1	8.3µM	7.1µM	-	?
COc1cc(NC(=O)Nc2ccccc2)c(OC)cc1NC(=O)CN1CCCCC1	.	11µM	-	?
CCN1CCN(C(=O)c2ccc3c(Cl)c4c(nc3c2)CCCC4)CC1	-	?	-	?
COc1ccc(C2CCc3cc4c(cc3C2=NOC(C)=O)OCO4)cc1OC (stereo unspecified)	.	.	-	.
c1ccc(CCNc2ccc3ncc(-c4cccc5ccccc45)n3n2)nc1	.	.	-	.
O=C(OC(C(=O)Nc1cccc(C(F)(F)F)c1)c1ccccc1)C1CCCCC1 (stereo unspecified)	6.57µM	-	-	?
SMILES	Pf growth 96h	HCV inhibitor	AMA1-RON2 inh	Pf growth 48h
CNC(=S)N(C)CCc1cc2c(c(OC)c1C=C1C(=O)NC(=O)NC1=O)OCO2	5.2µM	-	-	?
COc1ccc(OCC(=O)Nc2cc(OC)ccc2N2CCCCC2)cc1	-	?	-	12µM
O=C(CN1C(=O)CCSc2ccc(S(=O)(=O)N3CCCC3)cc21)Nc1ccccc1	-	-	-	-
COc1ccc(C(=O)N/N=C(\C)c2ccccn2)cc1OC	-	?	-	?
O=c1cc(O)c2sc(Nc3ccc(Cl)c(F)c3)nc2[nH]1	5.9µM	?	-	1.7µM
Cc1ccc(OCCSCc2nnc(NC(=O)Nc3cccc(Cl)c3)s2)cc1	?	?	-[2.32 µM]	12µM
O=C(COCC(=O)N/N=C/c1ccccc1F)N/N=C/c1ccccc1F	9.3µM	-	-	-
Cc1cccc(OC(=O)Cn2c(C(F)(F)F)nc3ccccc32)c1	-	-	-	-
C=CCNC(=O)c1ccsc1N	.	.	-	.
CCc1ccc(NC(=O)CCc2ccc(CC)o2)cc1	?	-	-	-
O=C(CCS(=O)(=O)Cc1ccccc1)NCCc1ccccc1	-	-	-	-
Cc1c(NC(=O)NC(=O)c2ccc(F)cc2)c(=O)n(-c2ccccc2)n1C	-	-	-	-
CCCc1c(O)nc(SCCN(CC)CC)n(C(=O)c2ccccc2)c1=O	13.1µM	-	-	?
OCC1(Cc2ccc(Cl)cc2)CCN(CCCc2ccccc2)CC1	-	13µM	-	?
O=C(NCCc1cccs1)C(c1ccccc1)c1ccccc1	12µM	-	-	-
Cc1cc(-n2c(C)cc(C(=O)COc3ccc(Cl)cc3C(N)=O)c2C)no1	.	?	-	.
CCCCCc1ccc(OCCCC[n+]2ccc(C)cc2)c(CCCCC)c1	-	6.3µM	-	0.47µM
COc1ccc(Nc2nc(N3CCCC3)nc(N3CCCC3)n2)c(OC)c1	-	10µM	-	.
Cc1ccc(C2CN=NC23CCc2ccccc2C3=O)cc1 (stereo unspecified)	3.7µM	-	-	.
CN(Cc1ccccc1)C(=O)c1cccc(NC(=O)Cc2ccc(NC(=O)C3CCN(C(=O)C4CCCC4)CC3)cc2)c1	.	?	-	.
O=c1[nH]c(C2CCCN(S(=O)(=O)c3ccccc3)C2)nc2c1nnn2Cc1ccccc1F (stereo unspecified)	-	-	-	10µM
Cc1ccc(C)c(Cn2nnc3c(=O)[nH]c(C4CCN(S(=O)(=O)c5ccc(S(=O)(=O)NC6CC6)cc5)CC4)nc32)c1	-	?	-	2.6µM
COc1cc2nc(=S)n3[nH]c(COc4ccccc4C)nc3c2cc1OC	-	-	-	?
COc1cc(CN2CCNC(=O)C2CC(=O)N(Cc2nccn2C)C(C)C)cc(OC)c1 (stereo unspecified)	-	-	-	-
COc1cc(C(=O)NCCOc2cc(C)cc(C)c2)cc(OC)c1OC	-	?	-	?
SMILES	Pf growth 96h	HCV inhibitor	AMA1-RON2 inh	Pf growth 48h
Cc1ccc(CNC(=O)c2ccc(N3CCC4(CC3)CC(c3ccccc3)=NO4)c(NC(=O)c3ccc(Cl)c([N+](=O)[O-])c3)c2)cc1	?	11µM	-	?
O=c1[nH]c2cc3c(cc2cc1CN(Cc1cccs1)Cc1nnnn1Cc1ccco1)OCCO3	12µM	-	-	?
Cc1ccc(S(=O)(=O)Nc2cc(C(=O)NCCN3CCCC3)ccc2N2CCCCC2)cc1	.	-	-	12µM
COc1ccc(CNC(=O)C(c2ccc(C)o2)N(C(=O)c2csnn2)c2ccc(C(C)C)cc2)cc1 (stereo unspecified)	-	?	-	?
O=C(CSc1ccc2nnc(CCNC(=O)c3ccccc3)n2n1)NCCc1ccccc1	-	-	-	-
COc1ccc(-c2nnc(SC(C(=O)c3c[nH]c4ccccc34)c3ccccc3)n2N)cc1OC (stereo unspecified)	?	?	-	8.28µM
NC(=O)[C@H]1CC2(CC(c3cccc(NC(=O)CC(c4ccccc4)c4ccccc4)c3)=NO2)CN1C(=O)C(c1ccccc1)c1ccccc1 (stereo partly specified)	13.1µM	-	-	10.4µM
O=C(O)C1CSC2(CCN(Cc3ccccc3)CC2)N1 (stereo unspecified)	-	-	-	-
Cc1ccc(/C=C2\Oc3c(ccc(O)c3CN3CCN(C)CC3)C2=O)cc1	?	-	-	?

Screening results (PubChem)
